Results published in PubChem BioAssay (NCI).
Compounds without any hit were thinned out: in the full panel of roughly 83,000, 20% have a hit.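 Assay: single dose, 48 h. Readout: percent growth (0 = no net growth; negative = cell death). Active: <10.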 A number with no mark means an inactive call. The source made the active and inactive calls.

Tests used:
Test in all cases: NCI-60 one-dose screen, 48 h (100 = growth as untreated, 0 = no growth, -100 = all killed)
Conditions in all cases: 10 µM unless noted
SK-MEL-2 melanoma = system: SK-MEL-2 melanoma
EKVX NSCLC = system: EKVX NSCLC
SN12C renal = system: SN12C renal
UO-31 renal = system: UO-31 renal
TK-10 renal = system: TK-10 renal
ACHN renal = system: ACHN renal
CAKI-1 renal = system: CAKI-1 renal
A498 renal = system: A498 renal
CCRF-CEM leukemia = system: CCRF-CEM leukemia
MOLT-4 leukemia = system: MOLT-4 leukemia

| Compound | growth (SK-MEL-2 melanoma) | growth (EKVX NSCLC) | growth (SN12C renal) | growth (UO-31 renal) | growth (TK-10 renal) | growth (ACHN renal) | growth (CAKI-1 renal) | growth (A498 renal) | growth (CCRF-CEM leukemia) | growth (MOLT-4 leukemia) |
| --- | --- | --- | --- | --- | --- | --- | --- | --- | --- | --- |
| COc1ccc(-c2nc(SCCC(C)C)nc(N/N=C(/C)c3ccc(N)cc3)c2C#N)cc1 | 109% | 93.4% | 75.1% | 69.3% | 104% | 92.9% | 81.8% | 90.9% | 95.8% | 95.4% |
| Oc1ccc(C(c2ccc(O)cc2)c2ccc(Cl)cn2)cc1 | 72.7% | 15.8% | 6.15% (active) | 64.8% | -3.31% (active) | 15.7% | 73.5% | -1.72% (active) | 70.2% | 98.3% |
| O=C1C(c2c(O)[nH]c3ncccc23)=Nc2ccccc21 | 43.4% | 30.6% | 90.6% | 46.2% | 56.4% | 51.5% | 53.7% | 117% | 88.4% | 85.4% |
| Cc1nc2c(c(-c3ccccc3)n1)Cc1c(ccc3ccccc13)O2 | 112% | 128% | 102% | 69.8% | 106% | 90.8% | 109% | 79.1% | 96.5% | 97% |
| NS(=O)(=O)Oc1cccc(-c2nc3sccn3c2-c2ccccc2)c1 | 55.6% | 66.7% | 53% | 68.8% | 87.9% | 75.1% | 45.7% | 7.63% (active) | 40.2% | 31.1% |
| CN(C)CCCN(CCC1CCCCC1)CCC1CCCCC1 | 61.4% | 73.2% | 80.4% | 42% | 85.2% | 65.8% | 52.9% | 58.8% | 21.4% | 15.9% |
| CN(C)c1ccc(Cc2cc(-c3ccccc3)nn(C/C(=N/O)c3ccccc3)c2=O)cc1 | 67.9% | 49.5% | 17.9% | 36.1% | 84.5% | 52.8% | 53.6% | -3.2% (active) | 46.6% | 35.1% |
| N#C/C(=C/C=C/c1ccccc1)S(=O)c1ccccc1 (configuration not stated) | -15.9% (active) | -6.51% (active) | -52.5% (active) | -63.4% (active) | -89.8% (active) | -74.4% (active) | -25.6% (active) | -68.4% (active) | -5.68% (active) | -1.2% (active) |
| Nc1cc(-c2ccc(Cl)cc2)nn1-c1nc(-c2ccc(Br)cc2)cs1 | 96.9% | 93.6% | 97.7% | 93.4% | 96.4% | 101% | 97.8% | 91.7% | 104% | 103% |
| [2H]C([2H])([2H])Oc1ccc(/C=C/C(=O)/C=C(O)/C=C/c2ccc(OC([2H])([2H])[2H])c(OC([2H])([2H])[2H])c2)cc1OC([2H])([2H])[2H] | 86.3% | 53.1% | 28.3% | 11.4% | 54.4% | 40.2% | 41.3% | 116% | 22.3% | 60.6% |
| CN1C(=O)N(C)C2C1NN=c1s/c(=C\c3ccccc3F)c(=O)n12 (configuration not stated) | 42.5% | 48.3% | 26% | 42.6% | 63.1% | 36.8% | 31.4% | 1.45% (active) | 11% | 15.8% |
| OC1CSSC1Cn1cnc2c(Nc3ccc(F)c(Cl)c3)ncnc21 (configuration not stated) | 93.3% | 58.5% | 98.9% | 44% | 96.1% | 98.1% | 105% | 103% | 29.6% | -27.1% (active) |
| C=CN(C(=O)N1CCN(c2cc3c(cc2F)c(=O)c(C(=O)O)cn3C2CC2)CC1)c1nc(-c2ccc(C)cc2)cs1 | 35.2% | 24.2% | 8.99% (active) | 13.4% | 42.3% | 27.7% | 20.9% | -4.05% (active) | 4.64% (active) | 13.9% |
| O=C1CCC(C(=O)N/N=C/c2ccc([N+](=O)[O-])cc2)N1 (configuration not stated) | 102% | 102% | 103% | 83.4% | 93% | 101% | 93% | 106% | 97% | 102% |
| O=c1c(/C=C/c2c(O)ccc3ccccc23)nnc2sc(-c3cccc([N+](=O)[O-])c3)nn12 | 79.2% | 54.4% | 45.9% | 20.1% | 83.1% | 31.7% | 24.9% | 50.5% | 18.6% | 25.9% |
| CC(C)(C#N)c1cc(C(=O)Nc2cc(Nc3ncccc3-c3ncnc4nc[nH]c34)ccc2F)cc(C(F)(F)F)c1 | 5.07% (active) | 62.8% | 55.2% | 17.5% | 68.5% | 44.4% | 24.3% | -24.9% (active) | 57% | 57.6% |
| Cc1[nH]c(C(=O)Nc2ccc(C(N)=O)cc2OC(C)C)c(Cl)c1Cl | 100% | 86.3% | 99.9% | 74.4% | 117% | 97.2% | 105% | 84.3% | 92.5% | 89.2% |
| COc1ccccc1/C=C/C1=C(C)CCC(c2ccccc2OC)C1C (configuration not stated) | -7.95% (active) | 35% | 28% | 4.1% (active) | 41.1% | 13% | 2.23% (active) | -4.12% (active) | -9.01% (active) | 4.37% (active) |
| COc1cc(-c2ccc(-c3ccc(C(=N)N)s3)s2)cc(OC)c1OC | 70% | 74.4% | 60% | 67.1% | 82.8% | 2.6% (active) | 41.7% | 84.5% | -7.27% (active) | 4.68% (active) |
| CCOC(=O)c1c(C)nc2c(c1N)C(=O)C(=O)N2CCc1ccc(OC)c(OC)c1 | 75.5% | 57.6% | 89.1% | 57.5% | 70.8% | 74% | 60.2% |  | 75.1% | 57.3% |
| O=C1C2C(c3cccs3)C=C(c3ccc(Cl)cc3)N2C(=S)N1c1ccccc1 (configuration not stated) | 102% | 109% | 95.8% | 71.4% | 116% | 95.5% | 91.3% |  | 98.3% | 95.4% |
| COc1cccc2cc(N(C)c3ncnc4ccccc34)ccc12 | 30.1% | 43.8% | 20.9% | 25.4% | 51% | 6.07% (active) | 10.8% |  | 22% | 16.8% |
